# From PubChem BioAssay (NCATS)
# Records with an inconclusive call do not appear. A number with no mark means an inactive call. Calls come from the whole dose curve; as a rule, active = well fitted inhibition curve with a large enough effect; inconclusive = small, poorly fitted or top-dose-only effect; inactive = no such curve, though single readings can be large or run the other way.
# Molecular target: Cytochrome P450 3A4 (Homo sapiens) (UniProt P08684)
# Experiment: qHTS for inhibitors of CYP3A4 against the NCATS DSHEA and TCM libraries (AID 1919971);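 note: inhibition lowers luminescence from luciferin made by CYP3A4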
# Conditions: recombinant CYP3A4 enzyme activity, luminescence qHTS; series mostly up to 34.1 µM; activity change, negative = inhibition: at the top concentration
# Procedure, shortened: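 Light output from converted D-luciferin reports remaining CYP activity. Compounds preincubate with enzyme and substrate for 15 min; NADPH regeneration (1x final) runs the reaction for 30-45 min.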
# % is set by controls: 0 for no effect and ±100 for the full control effect.
# Chain of Cytochrome P450 3A4 (Homo sapiens) (P08684 whole entry, looked up): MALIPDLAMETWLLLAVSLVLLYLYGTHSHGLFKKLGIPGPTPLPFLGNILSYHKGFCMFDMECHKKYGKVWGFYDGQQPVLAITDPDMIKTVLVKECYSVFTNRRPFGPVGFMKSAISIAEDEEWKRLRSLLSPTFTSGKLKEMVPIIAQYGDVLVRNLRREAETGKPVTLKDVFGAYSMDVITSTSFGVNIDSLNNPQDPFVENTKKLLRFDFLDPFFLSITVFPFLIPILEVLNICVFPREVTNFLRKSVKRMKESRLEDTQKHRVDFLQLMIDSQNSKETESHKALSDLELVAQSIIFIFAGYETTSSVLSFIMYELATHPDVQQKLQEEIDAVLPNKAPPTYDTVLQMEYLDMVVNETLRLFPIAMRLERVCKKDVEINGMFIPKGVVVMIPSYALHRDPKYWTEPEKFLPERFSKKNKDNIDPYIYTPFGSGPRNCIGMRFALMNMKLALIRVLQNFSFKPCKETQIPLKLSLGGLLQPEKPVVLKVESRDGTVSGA
row,SMILES,"activity change, negative = inhibition"
1,O=C(O)/C=C/c1ccccc1,-4.14% [at 58.3 µM]
2,CC/C=C\C/C=C\C/C=C\C/C=C\C/C=C\C/C=C\CCC(=O)O,-5.74%
3,COC1=C(OC)C(=O)C(C/C=C(\C)CC/C=C(\C)CC/C=C(\C)CC/C=C(\C)CC/C=C(\C)CC/C=C(\C)CC/C=C(\C)CC/C=C(\C)CC/C=C(\C)CCC=C(C)C)=C(C)C1=O,4.56%
4,CCCCCCCCCCCC(=O)OCC(O)CO (centres undefined),1.24%
5,CCCCC/C=C\C/C=C\C/C=C\CCCCC(=O)O,10.3% [at 4.27 µM]
6,CC1=CCC2CC1C2(C)C (centres undefined),-22.4%
7,CC/C=C\C/C=C\C/C=C\C/C=C\C/C=C\CCCC(=O)O,-4.74%

# Molecular target: Cytochrome P450 2D6 (Homo sapiens) (UniProt P10635)
# Sequence (P10635 whole entry, looked up): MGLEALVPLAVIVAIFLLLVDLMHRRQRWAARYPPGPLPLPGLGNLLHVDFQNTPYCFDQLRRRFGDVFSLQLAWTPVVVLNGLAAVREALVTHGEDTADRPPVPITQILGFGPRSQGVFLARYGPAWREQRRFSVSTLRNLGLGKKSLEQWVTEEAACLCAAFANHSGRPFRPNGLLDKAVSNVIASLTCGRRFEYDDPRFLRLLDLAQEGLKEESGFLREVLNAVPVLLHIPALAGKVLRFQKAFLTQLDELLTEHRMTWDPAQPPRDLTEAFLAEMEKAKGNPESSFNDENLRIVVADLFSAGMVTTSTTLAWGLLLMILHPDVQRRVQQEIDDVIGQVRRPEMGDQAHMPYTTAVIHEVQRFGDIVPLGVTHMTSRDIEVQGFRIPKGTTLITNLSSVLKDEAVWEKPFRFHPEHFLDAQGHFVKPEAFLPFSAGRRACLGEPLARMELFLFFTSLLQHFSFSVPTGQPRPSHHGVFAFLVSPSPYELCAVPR
# Experiment: qHTS for inhibitors of CYP2D6 against the NCATS DSHEA and TCM libraries (AID 1919972)
# Conditions: CYP2D6 enzymatic inhibition, luminescence qHTS; series mostly up to 34.1 µM; activity change, negative = inhibition: at the top concentration
# Procedure, shortened: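 Steps: enzyme plus luciferin substrate dispensed; test substances pinned; 15 min RT; 1x NADPH regenerating solution added, 30–45 min RT protected from light; detection reagent, 30 min RT; luminescence measured. Minus-enzyme wells as background.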
row,SMILES,"activity change, negative = inhibition"
1,CC(C)=CCC/C(C)=C/CC/C(C)=C/CC/C(C)=C/CC1=C(C)C(=O)c2ccccc2C1=O,-7.42%
2,O=C(O)/C=C/c1ccccc1,-1.46% [at 58.3 µM]
3,COC1=C(OC)C(=O)C(C/C=C(\C)CC/C=C(\C)CC/C=C(\C)CC/C=C(\C)CC/C=C(\C)CC/C=C(\C)CC/C=C(\C)CC/C=C(\C)CC/C=C(\C)CCC=C(C)C)=C(C)C1=O,-0.861%
4,CCCCCCCCCCCC(=O)OCC(O)CO (centres undefined),-1.42%
5,CCCCC/C=C\C/C=C\C/C=C\CCCCC(=O)O,3.71% [at 4.27 µM]
6,CC1=CCC2CC1C2(C)C (centres undefined),-7.26%
7,CC/C=C\C/C=C\C/C=C\C/C=C\C/C=C\CCCC(=O)O,-3.99%
